# Assay results from PubChem BioAssay (NCI).
# About 79,000 compounds went through this panel and 15% of them were active in at least one assay; those are over-represented in the sample as a whole. The source made the active and inactive calls. Cut-off read from the data, not from the text of the source: active = growth inhibition above about 70%; inactive = the rest.
# Assay: NCI Yeast Anticancer Drug Screen. Data for the CLN2oe strain (AID 163);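 note: 0% = growth of vehicle-only control cultures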
# Conditions: S. cerevisiae CLN2oe strain, at 100.0 µM, hits give high values
# Outline: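 First, the altered yeast strain was treated with each compound; second, its growth was measured; finally, inhibition was derived by comparison with vehicle controls.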
row,SMILES,growth inhibition
1,COc1ccc2nc3cccc([N+](=O)[O-])c3c(NCCNCCN(C)C)c2c1,12% (inactive)
2,Cc1cccc(/C=N/NC(=S)NC2CCCCC2)n1,12% (inactive)
3,COC(=O)C(=O)c1c(-c2ccc(Cl)c(Cl)c2)[nH]c2[nH]n(-c3ccccc3)c(=O)c2c1=O,58% (inactive)
4,c1ccc([P+](CCN2Cc3ccccc3C2)(c2ccccc2)c2ccccc2)cc1,93% (active)
5,Cc1cc(C)c2[s+]snc2c1,17% (inactive)
6,CC(C)(Br)C(=O)/C=C/c1ccccc1,19% (inactive)
7,Cc1ccc(S(=O)(=O)NC(=O)C2C(=O)CC3(CCCCC3)CC2=O)cc1,84% (active)
8,NC(=S)N1N=C2c3ccccc3CC[C@H]2[C@@H]1c1ccc(Cl)cc1,86% (active)
9,O=[N+]([O-])/C=C/c1cc2ccc3ccccc3c2[nH]1,87% (active)
10,O=C1C(=C2CCCC2)CCC1CN1CCCCC1 (configuration not stated),91% (active)
11,OC(CC(O)(C(F)(F)F)C(F)(F)F)c1ccc(C(O)CC(O)(C(F)(F)F)C(F)(F)F)cc1 (configuration not stated),100% (active)
12,COc1cc2c(cc1OC)[C@@H](Nc1ccc(C#N)cc1)C1COC(=O)[C@@H]1C2c1cc(OC)c(O)c(OC)c1 (some centres not stated),84% (active)
13,O=c1cccccc1[O-].O=c1cccccc1[O-].O=c1cccccc1[O-].[Eu+3],98% (active)
14,O=C1c2ccccc2C(=O)c2sc(Nc3ccccc3Cl)nc21,98% (active)
15,NC(CCCCCCCCCCCCC(N)C(=O)c1ccccc1)C(=O)c1ccccc1 (configuration not stated),95% (active)
16,CC1=C(C)C(=O)C2=C(OCCO2)C1=O,27% (inactive)
17,c1ccc(-c2cc(C3CO3)c3ccccc3n2)cc1 (configuration not stated),97% (active)
18,S=C1C(=Nc2ccccc2)N(c2ccccc2)/C(=N\c2ccccn2)N1c1ccccc1,97% (active)

row,SMILES,growth inhibition
1,CCC(OC(C)=O)C1CC(C(C)C)CCC1C (configuration not stated),5% (inactive)
2,CC(C)=CCc1c2c(c(O)c3c(=O)c(-c4ccc(O)c(O)c4)coc13)C=CC(C)(C)O2,81% (active)
3,O=C(NC(N1CCN(c2cc3c(cc2F)c(=O)c(C(=O)O)cn3C2CC2)CC1)(C(F)(F)F)C(F)(F)F)c1ccccc1,58% (inactive)
4,Fc1cc(F)c(F)c(S)c1F,98% (active)
5,COc1ccc2cc3c4cc5c(cc4cc[n+]3cc2c1OC)OCO5,97% (active)
6,CCCCCCCCNCCCCCCCC,97% (active)
7,Nc1cc(Cl)ccc1Nc1ccccc1,84% (active)
8,O=C(/C(=C/c1ccc(O)cc1)c1ccccc1)c1ccccc1,93% (active)
9,O=Cc1ccccc1C=O,85% (active)
10,C1=CCN([B-](c2ccccc2)[C+]2CCCCC2)C=C1,95% (active)
11,CC/C(=C(\c1ccccc1)c1ccc(OCC[N+](C)(C)C)cc1)c1ccccc1,99% (active)
12,O=S(=O)(c1cccc(C(F)(F)F)c1)N1c2ccccc2-n2cccc2C1c1cccnc1 (configuration not stated),90% (active)
13,Nc1ccc2c(c1)C(=O)c1c(F)cccc1-2,32% (inactive)
14,CN(C)/C(=N/C(=S)Nc1ccccc1)SCc1ccccc1,-1% (inactive)
15,CCN(CC)C(=S)N/N=C(\C)c1ccccc1O,99% (active)
16,CC(C)OC(=O)NNc1cc(Cl)ccc1Cl,59% (inactive)
17,CC(C)CCC[C@@H](C)[C@H]1CC[C@H]2[C@@H]3CC[C@H]4C[C@H](N)CC[C@]4(C)[C@H]3CC[C@]12C,-7% (inactive)
18,O=C1c2ccccc2-c2ccc(N=Cc3ccccc3)cc21,24% (inactive)

# Assay: NCI Yeast Anticancer Drug Screen. Data for the cln2 rad14 strain (AID 165);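 note: 0% = growth equal to vehicle treated cultures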
# Conditions: S. cerevisiae cln2 rad14 strain, at 5.0 µM (retest, dose inferred, filed as 0.5), hits give high values
# Outline: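 Test compounds were added to cln2 rad14 yeast cultures; inhibition of growth was then determined by comparison with vehicle treatment.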
row,SMILES,growth inhibition
1,COc1ccc2nc3cccc([N+](=O)[O-])c3c(NCCNCCN(C)C)c2c1,32% (inactive)
2,Cc1cccc(/C=N/NC(=S)NC2CCCCC2)n1,-24% (inactive)
3,COC(=O)C(=O)c1c(-c2ccc(Cl)c(Cl)c2)[nH]c2[nH]n(-c3ccccc3)c(=O)c2c1=O,-11% (inactive)
4,c1ccc([P+](CCN2Cc3ccccc3C2)(c2ccccc2)c2ccccc2)cc1,23% (inactive)
5,Cc1cc(C)c2[s+]snc2c1,-19% (inactive)
6,CC(C)(Br)C(=O)/C=C/c1ccccc1,3% (inactive)
7,Cc1ccc(S(=O)(=O)NC(=O)C2C(=O)CC3(CCCCC3)CC2=O)cc1,5% (inactive)
8,NC(=S)N1N=C2c3ccccc3CC[C@H]2[C@@H]1c1ccc(Cl)cc1,12% (inactive)
9,O=[N+]([O-])/C=C/c1cc2ccc3ccccc3c2[nH]1,-6% (inactive)
10,O=C1C(=C2CCCC2)CCC1CN1CCCCC1 (configuration not stated),4% (inactive)
11,OC(CC(O)(C(F)(F)F)C(F)(F)F)c1ccc(C(O)CC(O)(C(F)(F)F)C(F)(F)F)cc1 (configuration not stated),68% (inactive)
12,COc1cc2c(cc1OC)[C@@H](Nc1ccc(C#N)cc1)C1COC(=O)[C@@H]1C2c1cc(OC)c(O)c(OC)c1 (some centres not stated),7% (inactive)
13,O=c1cccccc1[O-].O=c1cccccc1[O-].O=c1cccccc1[O-].[Eu+3],5% (inactive)
14,O=C1c2ccccc2C(=O)c2sc(Nc3ccccc3Cl)nc21,57% (inactive)
15,NC(CCCCCCCCCCCCC(N)C(=O)c1ccccc1)C(=O)c1ccccc1 (configuration not stated),-26% (inactive)
16,CC1=C(C)C(=O)C2=C(OCCO2)C1=O,3% (inactive)
17,c1ccc(-c2cc(C3CO3)c3ccccc3n2)cc1 (configuration not stated),-29% (inactive)
18,S=C1C(=Nc2ccccc2)N(c2ccccc2)/C(=N\c2ccccn2)N1c1ccccc1,28% (inactive)

row,SMILES,growth inhibition
1,CCC(OC(C)=O)C1CC(C(C)C)CCC1C (configuration not stated),9% (inactive)
2,CC(C)=CCc1c2c(c(O)c3c(=O)c(-c4ccc(O)c(O)c4)coc13)C=CC(C)(C)O2,23% (inactive)
3,O=C(NC(N1CCN(c2cc3c(cc2F)c(=O)c(C(=O)O)cn3C2CC2)CC1)(C(F)(F)F)C(F)(F)F)c1ccccc1,-3% (inactive)
4,Fc1cc(F)c(F)c(S)c1F,43% (inactive)
5,COc1ccc2cc3c4cc5c(cc4cc[n+]3cc2c1OC)OCO5,55% (inactive)
6,CCCCCCCCNCCCCCCCC,65% (inactive)
7,Nc1cc(Cl)ccc1Nc1ccccc1,24% (inactive)
8,O=C(/C(=C/c1ccc(O)cc1)c1ccccc1)c1ccccc1,20% (inactive)
9,O=Cc1ccccc1C=O,5% (inactive)
10,C1=CCN([B-](c2ccccc2)[C+]2CCCCC2)C=C1,-1% (inactive)
11,CC/C(=C(\c1ccccc1)c1ccc(OCC[N+](C)(C)C)cc1)c1ccccc1,21% (inactive)
12,O=S(=O)(c1cccc(C(F)(F)F)c1)N1c2ccccc2-n2cccc2C1c1cccnc1 (configuration not stated),22% (inactive)
13,Nc1ccc2c(c1)C(=O)c1c(F)cccc1-2,-55% (inactive)
14,CN(C)/C(=N/C(=S)Nc1ccccc1)SCc1ccccc1,-15% (inactive)
15,CCN(CC)C(=S)N/N=C(\C)c1ccccc1O,54% (inactive)
16,CC(C)OC(=O)NNc1cc(Cl)ccc1Cl,4% (inactive)
17,CC(C)CCC[C@@H](C)[C@H]1CC[C@H]2[C@@H]3CC[C@H]4C[C@H](N)CC[C@]4(C)[C@H]3CC[C@]12C,-10% (inactive)
18,O=C1c2ccccc2-c2ccc(N=Cc3ccccc3)cc21,-2% (inactive)
